Screening results deposited in PubChem BioAssay by National Center for Advancing Translational Sciences (NCATS).
HT1080-NT tox – kills 2HG-producing HT-1080-NT fibrosarcoma cells. Potency, µM (highest dose often 46.1 µM), inactives show top-dose activity, negative = less viability, most hits filed as cytotoxic. HT-1080-NT fibrosarcoma viability, CellTiter-Glo ATP luminescence, 48 h. actives 1.6% (n = 360,000);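 further: NT is the 2HG producing partner of a matched IDH1 knockdown line; potency means the concentration at half of the fitted maximal effect; 0% = DMSO-treated cells and -100% = media-only wells without cells; nearly all actives have a fitted effect of over 55% in size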
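Viability by CellTiter-Glo luminescence after 48 h compound exposure at 37C of HT-1080-NT cells (750/well, RPMI, 5% FBS). % activity scaled between DMSO wells and medium-only wells, then curve-fitted and categorized by curve class.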
HT1080 IDH1KD tx – toxicity to HT-1080 IDH1 knockdown cells (counter line); Potency, µM (doses to about 46.1 µM), without a hit: at the highest dose activity, negative = toxicity, usual class: cytotoxic; AID 686971; HT-1080 IDH1 knockdown viability, ATP luminescence, 48 h; actives 2% (n = 360,000);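 further: potency means the concentration at half of the fitted maximal effect; 0% = DMSO wells and -100% = cell-free medium wells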
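HT-1080-IDH1KD cells (IDH1 knocked down), 750/well in RPMI with 5% FBS, treated with compound 48 h at 37 degrees C. Viability by CellTiter-Glo luminescence, normalised to DMSO and no-cell wells; concentration-response curves classed.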
DT40 TDP1 CPT – growth inhibition of DT40 Tdp1-/-;hTDP1 cells with camptothecin (screen for TDP1 inhibitors); chicken DT40 Tdp1-/-;hTDP1 cells + 20 nM CPT, ATP luminescence, 48 h; Potency, µM (series often up to 46.2 µM), for inactives: at the highest dose activity change, negative = growth inhibition, hits mostly inhibitors; actives 12% (n = 420,000); AID 686979; further: potency means the concentration at half of the fitted maximal effect; nearly all actives have a fitted effect of over 55% in size
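Chicken DT40 Tdp1-/- cells stably complemented with human TDP1 were seeded at 400 cells/well in medium containing 20 nM camptothecin, exposed to pin-transferred compounds, and grown at 37 °C for at least 48 hr. Viability was read as ATP luminescence.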
TDP1 cell noCPT – qHTS for Inhibitors of human tyrosyl-DNA phosphodiesterase 1 (TDP1): qHTS in cells in absence of CPT; DT40 Tdp1-/- hTDP1 cells, no CPT, ATP luminescence, 48 h; Potency, µM (highest dose often 46.2 µM), inactives show top-dose activity change, negative = growth inhibition, most hits filed as inhibitors; actives 15% (n = 420,000); further: potency means the concentration at half of the fitted maximal effect; nearly all actives have a fitted effect of over 55% in size
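Compound effects on proliferation are scored in DT40 Tdp1-/-;hTDP1 cells in the absence of CPT. ATP levels (CellTiter-Glo luminescence) are recorded after a ≥48 hr, 37 °C incubation.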
ALOX12 inh – blocks human arachidonate 12S-lipoxygenase; purified 12hLO, xylenol orange hydroperoxide absorbance; AID 1671190; actives 1.1% (n = 580,000); Potency, µM (doses to about 108 µM), for inactives: at the top dose activity change, negative = inhibition, hits mostly inhibitors; further: potency means the concentration at half of the fitted maximal effect
Target sequence (P18054 whole entry, looked up): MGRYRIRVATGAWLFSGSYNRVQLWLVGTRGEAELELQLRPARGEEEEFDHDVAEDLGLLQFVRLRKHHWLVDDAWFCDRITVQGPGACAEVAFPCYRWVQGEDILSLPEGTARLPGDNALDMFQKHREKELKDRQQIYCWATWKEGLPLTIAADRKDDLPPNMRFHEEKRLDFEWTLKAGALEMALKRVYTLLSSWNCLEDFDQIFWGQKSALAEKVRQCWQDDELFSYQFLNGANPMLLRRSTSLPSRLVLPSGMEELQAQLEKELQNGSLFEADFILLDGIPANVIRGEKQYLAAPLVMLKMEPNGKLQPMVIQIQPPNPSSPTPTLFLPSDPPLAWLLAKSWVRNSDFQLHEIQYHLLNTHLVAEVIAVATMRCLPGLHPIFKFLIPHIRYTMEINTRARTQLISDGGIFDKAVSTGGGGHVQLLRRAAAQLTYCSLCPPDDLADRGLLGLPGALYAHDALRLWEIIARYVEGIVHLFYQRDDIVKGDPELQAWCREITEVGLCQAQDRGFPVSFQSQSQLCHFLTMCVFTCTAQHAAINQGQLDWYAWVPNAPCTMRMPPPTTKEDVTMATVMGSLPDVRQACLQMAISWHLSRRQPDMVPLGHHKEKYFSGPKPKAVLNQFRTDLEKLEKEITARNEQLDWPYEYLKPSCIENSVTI
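Hydroperoxide product was detected by ferrous iron/xylenol orange as the 573 to 405 nm absorbance ratio. Arachidonic acid at 40 uM (final) was turned over for 30 min at room temperature by 150 nM human 12hLO, pH 7.0 Hepes buffer, after 15 min compound preincubation.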
IL-1B inflam inh – inhibitors of inflammasome signaling (IL-1 beta secretion); THP-1 LPS/ATP IL-1B secretion, AlphaLISA, 16 h; hits give low values; activity change, % at 57.5 µM; actives 4.7% (n = 360,000); AID 743279; in the data active means activity change below about -50%; inconclusive means mostly about -30% to -49%
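Secreted IL-1B measured by AlphaLISA bead assay after 16 h compound exposure of THP-1 cells; compounds (final up to 57.5 uM) added 1 h before LPS (250 ng/mL) and ATP (1.25 mM) stimulation; lower signal means less secretion.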
* marks the source's active call; other numbers are inactive results; [ ] = dose if it differs, or a comment. The entries come from a sample that favours hits as a whole. Unless noted, the call rests on the fitted dose curve; in most records, active means well fitted curve in the direction sought with a large enough effect; inconclusive means small, poorly fitted or top-dose-only effect, or another doubt; inactive means no such curve, though single readings can be large; an effect the other way counts as inactive or inconclusive. Unless noted, on the % scale 0 is the no-effect control and ±100 the full control effect.

Results for C[C@H]1CN([C@@H](C)CO)C(=O)Cc2cc(NC(=O)CCC(F)(F)F)ccc2O[C@H]1CN(C)S(=O)(=O)c1ccc(F)cc1 ?
HT1080-NT tox: 12µM*; HT1080 IDH1KD tx: inconclusive; DT40 TDP1 CPT: 7.3µM*; TDP1 cell noCPT: 6.5µM*; ALOX12 inh: -26%; IL-1B inflam inh: 54

What do the screens show for `C=CCn1c(-c2cccs2)nc2ccccc21`?
HT1080-NT tox: 2%; HT1080 IDH1KD tx: -2%; DT40 TDP1 CPT: -23%; TDP1 cell noCPT: 21µM*; ALOX12 inh: 20%; IL-1B inflam inh: -20

How did CCOc1ccccc1NC(=O)c1c(NC(=O)COc2ccc(Cl)cc2)sc2c1CCCCC2 do in these assays?
DT40 TDP1 CPT: -4%; TDP1 cell noCPT: -1%; ALOX12 inh: 0%

What do the screens show for `CC(C)Cc1cc(CNC(=O)Nc2nnc(C(C)(C)C)s2)on1`?
ALOX12 inh: 33%

What do the screens show for `COc1ccc(CCNC(=O)c2cc(C3CC3)nc3c2cnn3C(C)C)cc1`?
HT1080-NT tox: -12%; HT1080 IDH1KD tx: -7%; DT40 TDP1 CPT: inconclusive; TDP1 cell noCPT: 18µM*; ALOX12 inh: -27%; IL-1B inflam inh: -27

Results for COc1ccc(C(CC(=O)Nc2ccc(Br)cn2)N2Cc3ccccc3C2=O)cc1 (centres undefined) ?
DT40 TDP1 CPT: 5.2µM*; TDP1 cell noCPT: 23µM*; ALOX12 inh: -16%

What do the screens show for `Cc1nn(-c2ccccc2)c(N2CCCC2)c1/C=N/NC(=S)Nc1ccc(F)cc1`?
HT1080-NT tox: -3%; HT1080 IDH1KD tx: 0%; DT40 TDP1 CPT: 5.8µM*; TDP1 cell noCPT: 8.2µM*; ALOX12 inh: inconclusive; IL-1B inflam inh: -12

What do the screens show for `CCN(CC)CCCNC(=S)N1CCN(c2nc3ccccc3n2CC)CC1`?
HT1080-NT tox: -20%; HT1080 IDH1KD tx: -12%; DT40 TDP1 CPT: 33%; TDP1 cell noCPT: 1%; ALOX12 inh: 17%; IL-1B inflam inh: -19

What do the screens show for `CCC(=O)Oc1ccc(C(=O)Nc2ccc3c(c2)OCO3)cc1`?
HT1080-NT tox: inconclusive; HT1080 IDH1KD tx: inconclusive; DT40 TDP1 CPT: inconclusive; TDP1 cell noCPT: 21µM*; ALOX12 inh: 11%; IL-1B inflam inh: -58*

How did Cc1cc(C)nc(NC(=S)NC(=O)c2ccccc2)n1 do in these assays?
HT1080-NT tox: 8%; HT1080 IDH1KD tx: 17%; DT40 TDP1 CPT: 12%; TDP1 cell noCPT: 4%; ALOX12 inh: 31%; IL-1B inflam inh: 20

How did Cn1ccn(C(F)(F)C(F)Cl)c1=S (centres undefined) do in these assays?
ALOX12 inh: 5%

Results for O=C(Nc1cccc(Cl)c1)N1CCC(c2noc(COc3cccnc3)n2)CC1 ?
ALOX12 inh: 20%

How did Cc1ccc2oc(=O)c3cc(C(=O)N(Cc4ccccc4)C(C)C)sc3c2c1 do in these assays?
DT40 TDP1 CPT: 18µM*; TDP1 cell noCPT: 21µM*; ALOX12 inh: -15%

What do the screens show for `COc1ccc(CCC(=O)Oc2ccc3c(c2)OCO3)cc1`?
ALOX12 inh: 8%

What do the screens show for `COc1ccc(CNC(=O)c2sc(=O)n(Cc3ccc(S(=O)(=O)N(C)C)cc3)c2C)cc1`?
HT1080-NT tox: -22%; HT1080 IDH1KD tx: inconclusive; DT40 TDP1 CPT: inconclusive; TDP1 cell noCPT: inconclusive; ALOX12 inh: 1%; IL-1B inflam inh: -12

What do the screens show for `CCCCCn1nc(C(=O)Nc2cc(OC)c(OC)c(OC)c2)c2ccccc2c1=O`?
ALOX12 inh: 3%

What do the screens show for `COc1ccccc1/C=C/C(=O)OCC(=O)N1CCN(S(=O)(=O)c2ccc(C)cc2C)CC1`?
HT1080-NT tox: 10%; HT1080 IDH1KD tx: 5%; DT40 TDP1 CPT: inconclusive; TDP1 cell noCPT: inconclusive; ALOX12 inh: -1%; IL-1B inflam inh: 3

What do the screens show for `CC(C)c1ccc(Nc2c([N+](=O)[O-])c(=O)n(C)c3ccccc23)cc1`?
HT1080-NT tox: -19%; HT1080 IDH1KD tx: -13%; DT40 TDP1 CPT: 1%; TDP1 cell noCPT: inconclusive; ALOX12 inh: 1%; IL-1B inflam inh: -66*

Results for COCCN[C@H]1C[C@@H]2c3[nH]c4ccccc4c3C[C@@H](C(=O)OC)N2[C@H](c2ccccc2)C1 ?
ALOX12 inh: 2%[176 µM]

Results for O=C(CNc1cccc([N+](=O)[O-])c1)NC(=O)NC1CCCCC1 ?
HT1080-NT tox: -10%; HT1080 IDH1KD tx: -5%; DT40 TDP1 CPT: 15µM*; TDP1 cell noCPT: inconclusive; ALOX12 inh: -52%; IL-1B inflam inh: -52*

How did Cc1ccc2nc(NC(=O)c3ccc(Cl)s3)sc2c1 do in these assays?
HT1080-NT tox: 0%; HT1080 IDH1KD tx: 11%; DT40 TDP1 CPT: 21µM*; TDP1 cell noCPT: inconclusive; ALOX12 inh: 1%; IL-1B inflam inh: -13

What do the screens show for `CC[C@@H]1C=C(C(=O)O)[C@H](c2ccc(Cl)cc2)N1S(=O)(=O)c1ccc(C)cc1`?
HT1080-NT tox: 0%; HT1080 IDH1KD tx: -13%; DT40 TDP1 CPT: 5%; TDP1 cell noCPT: -7%; ALOX12 inh: inconclusive; IL-1B inflam inh: 21

Results for Cc1ccc(Cn2ccsc2=NC(=O)COC(=O)C(C)C)cc1 ?
HT1080-NT tox: -27%; HT1080 IDH1KD tx: inconclusive; DT40 TDP1 CPT: 15µM*; TDP1 cell noCPT: 8.2µM*; ALOX12 inh: -9%; IL-1B inflam inh: -10

How did Nc1nc(CN2CCN(Cc3ccc4c(c3)OCO4)CC2)nc(Nc2ccccc2Cl)n1 do in these assays?
ALOX12 inh: -2%

How did Cc1ccc(NC(=O)CCC(=O)NNC(=S)Nc2ccccc2)c(C)c1 do in these assays?
HT1080-NT tox: 7%; HT1080 IDH1KD tx: 0%; DT40 TDP1 CPT: 6%; TDP1 cell noCPT: -1%; ALOX12 inh: -6%; IL-1B inflam inh: 40
